The text below walks through data of PubChem BioAssay (EPA / NIEHS).

Assay [1] in a line: ATG_PPRE_CIS: Attagene CIS-FACTORIAL HepG2 Assay for human Peroxisome Proliferator-activated Response Element (PPRE) (AID 2282958). The conditions noted are these: HepG2 PPRE cis-element reporter, Attagene transcription factor profiling; actives raise or lower the signal. The procedure, abridged: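 Measured endpoint: PPRE-controlled reporter mRNA, detected by RT-PCR and capillary electrophoresis fluorescence, from transiently transfected HepG2 cells 24 h after dosing. Curves fitted in both directions using DMSO baseline.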

Assay [2] is described as follows: ATG_Sox_CIS: Attagene CIS-FACTORIAL HepG2 Assay for human SRY-box transcription factor (SOX) (AID 2282960). The conditions noted are these: HepG2 Attagene cis-factorial SOX reporter, mRNA; actives raise or lower the signal. The procedure, abridged: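 Gain- or loss-of-signal endpoint, fitted bidirectionally with DMSO as negative control. Based on reporter mRNA from transfected HepG2 cells harvested 24 h post-treatment and quantified via RT-PCR and capillary electrophoresis.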

For assay [3], the target named is Transcription factor Sp1 (Homo sapiens) (UniProt P08047). Kind of assay: ATG_Sp1_CIS: Attagene CIS-FACTORIAL HepG2 Assay for human Specificity Protein 1 (Sp1) (AID 2282961). To be noted: HepG2 Sp1 cis-reporter transcription, actives raise or lower the signal. An outline of the steps: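 Endpoint reflects endogenous Sp1 transcriptional activity, not an exogenous fusion protein: HepG2 cells with transfected cis-regulated reporters, 24 h dosing, RT-PCR/capillary electrophoresis mRNA read-out, DMSO-normalised bidirectional fit.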
Transcription factor Sp1 (Homo sapiens), sequence (P08047 whole entry, looked up, the tested form may be a part): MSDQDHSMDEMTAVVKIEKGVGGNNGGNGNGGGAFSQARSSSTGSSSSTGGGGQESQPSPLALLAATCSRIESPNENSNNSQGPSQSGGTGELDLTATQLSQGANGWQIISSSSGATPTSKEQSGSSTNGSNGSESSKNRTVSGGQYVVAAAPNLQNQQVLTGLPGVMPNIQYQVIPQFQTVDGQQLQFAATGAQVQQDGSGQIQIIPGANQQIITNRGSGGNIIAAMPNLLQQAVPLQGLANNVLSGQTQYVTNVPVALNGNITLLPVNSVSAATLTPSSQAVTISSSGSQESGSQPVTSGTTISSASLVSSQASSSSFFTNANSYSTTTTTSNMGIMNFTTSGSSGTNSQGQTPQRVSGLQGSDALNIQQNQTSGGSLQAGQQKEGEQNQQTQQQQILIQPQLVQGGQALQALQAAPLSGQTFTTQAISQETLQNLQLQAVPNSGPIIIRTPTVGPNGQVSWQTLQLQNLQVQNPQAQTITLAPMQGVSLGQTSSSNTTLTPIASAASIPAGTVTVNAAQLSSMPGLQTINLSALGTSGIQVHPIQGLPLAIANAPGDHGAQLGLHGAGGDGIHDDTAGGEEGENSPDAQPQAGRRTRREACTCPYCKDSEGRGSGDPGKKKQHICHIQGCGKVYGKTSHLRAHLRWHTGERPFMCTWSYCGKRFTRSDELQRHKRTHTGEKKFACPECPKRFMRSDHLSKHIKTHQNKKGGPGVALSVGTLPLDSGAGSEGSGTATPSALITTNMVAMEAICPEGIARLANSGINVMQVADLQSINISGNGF

The nature of assay [4]: ATG_SREBP_CIS: Attagene CIS-FACTORIAL HepG2 Assay for human Sterol Regulatory Element Binding (SREBP) (AID 2282962). To be noted: HepG2 Attagene cis-factorial SREBP reporter, mRNA; actives raise or lower the signal. An outline of the steps: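 In this cis-format assay, HepG2 liver cells express reporters controlled by promoter elements responsive to native transcription factors. Exposure lasts 24 h; reporter mRNA fluorescence from capillary electrophoresis gives the signal, fitted bidirectionally against DMSO.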

In assay [5] the target is Signal transducer and activator of transcription 3 (Homo sapiens) (UniProt P40763). Kind of assay: ATG_STAT3_CIS: Attagene CIS-FACTORIAL HepG2 Assay for human Signal Transducer and Activator of Transcription 3 (STAT3) (AID 2282963). To be noted: HepG2, Attagene cis-factorial STAT3 reporter transcription; actives raise or lower the signal. The procedure, abridged:
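Readout is reporter transcript quantified by RT-PCR and capillary electrophoresis, with 6-FAM primer extension and HpaI digestion. Total RNA is taken 24 h after dosing transiently transfected HepG2 carrying cis-regulated reporter units. Bidirectional fit against DMSO.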

Assay [6] is described as follows: ATG_TA_CIS: Attagene CIS-FACTORIAL HepG2 Assay for human TA Basal Promoter (AID 2282964). The conditions noted are these: HepG2 Attagene CIS-factorial TA basal promoter reporter; actives raise or lower the signal. The procedure, abridged: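 HepG2 cells transiently transfected with multiplexed cis-promoter reporter units, dosed 24 h. Reporter mRNA measured by RT-PCR, 6-FAM labelling, HpaI digestion and capillary electrophoresis; bidirectional fit versus DMSO baseline, serving as background control.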

Assay [7] can be described thus: ATG_TCF_b_cat_CIS: Attagene CIS-FACTORIAL HepG2 Assay for human T-Cell-Factor with beta-catenin (TCF/b-cat) (AID 2282965). The conditions noted are these: HepG2 TCF/beta-catenin cis-reporter transcription, actives raise or lower the signal. An outline of the steps:
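Measured: reporter mRNA in HepG2 transiently transfected with cis-promoter reporter units, 24 h after chemical addition. Fitting was bidirectional, DMSO as negative control.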

Assay [8] is described as follows: ATG_TAL_CIS: Attagene CIS-FACTORIAL HepG2 Assay for human TAL Basal Promoter (AID 2282966).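 Also: background control endpoint measuring basal TAL promoter reporter mRNA not a specific factor.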 To be noted: HepG2 Attagene cis-factorial TAL promoter reporter; actives raise or lower the signal. An outline of the steps:
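Transiently transfected HepG2 (cis-regulated reporter units), 24 h treatment, mRNA read by fluorescent CE after RT-PCR; bidirectional fit, DMSO baseline.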

A short description of assay [9]: ATG_RORE_CIS: Attagene CIS-FACTORIAL HepG2 Assay for human RAR-related Orphan Receptor Element (RORE) (AID 2282959). The conditions noted are these: HepG2 Attagene cis-factorial RORE reporter, mRNA; actives raise or lower the signal. The procedure, abridged:
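Transiently transfected HepG2 reporter cells were treated 24 h. Reporter transcripts were detected by RT-PCR and capillary electrophoresis, with bidirectional fitting against DMSO.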

Activity calls are given as the source filed them. The calls were made as follows: active = hit-call score of the fitted dose curve at least 0.9, where 1 is the maximum; inactive = score below 0.9.

Signal transducer and activator of transcription 3 (Homo sapiens), sequence (P40763 whole entry, looked up): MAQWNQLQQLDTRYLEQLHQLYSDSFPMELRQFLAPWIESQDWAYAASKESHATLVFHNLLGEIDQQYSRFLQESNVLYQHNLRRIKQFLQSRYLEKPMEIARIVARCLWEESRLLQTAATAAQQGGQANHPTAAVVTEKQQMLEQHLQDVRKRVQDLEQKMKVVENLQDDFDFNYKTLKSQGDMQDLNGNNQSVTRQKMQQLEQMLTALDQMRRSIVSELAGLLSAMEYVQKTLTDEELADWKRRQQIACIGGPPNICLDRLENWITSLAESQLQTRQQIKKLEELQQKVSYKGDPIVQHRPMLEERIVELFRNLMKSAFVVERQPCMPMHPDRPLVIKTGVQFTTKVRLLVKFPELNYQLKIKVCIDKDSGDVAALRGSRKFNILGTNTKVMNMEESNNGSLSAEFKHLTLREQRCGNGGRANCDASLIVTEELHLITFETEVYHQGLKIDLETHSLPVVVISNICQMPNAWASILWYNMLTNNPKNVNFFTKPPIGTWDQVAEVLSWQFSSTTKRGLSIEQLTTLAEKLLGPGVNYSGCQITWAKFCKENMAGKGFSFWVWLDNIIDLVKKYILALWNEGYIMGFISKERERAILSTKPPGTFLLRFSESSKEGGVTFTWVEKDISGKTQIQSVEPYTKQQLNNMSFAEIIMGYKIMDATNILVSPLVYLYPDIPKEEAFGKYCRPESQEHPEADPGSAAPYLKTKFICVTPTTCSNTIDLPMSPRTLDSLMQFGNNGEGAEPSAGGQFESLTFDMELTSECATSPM

As for `CCC(C)c1cc([N+](=O)[O-])cc([N+](=O)[O-])c1OC(=O)OC(C)C` (centres undefined), the call in assay [1], in [3], in assay [6], in assay [7] and in assay [8] was inactive. Further, the values for the half-maximal activity concentration (AC50) in assay [2], in assay [4] and in assay [5] were 25.3 µM (active), 25.1 µM (active) and 100 µM (active), respectively.
Turning to `C=Cc1ccc(C(C)(C)C)cc1`, the compound was called inactive in assay [1], in assay [9], in [2], in [3], in assay [4] and in assay [5]. The result in assay [7] and in assay [8] was inactive.
`CCOC(=O)C(C#N)=C(c1ccccc1)c1ccccc1`: the half-maximal activity concentration (AC50) (in general, the concentration at which the activity in the assay is half-maximal) in [9] was 17.4 µM (active); in assay [4] it was 33.3 µM (active); in assay [6], 23.5 µM (active); in [7] it was 26 µM (active). Besides, the compound was called inactive in assay [2], in [3], in assay [5] and in [8].
